# Source: the supplement of paper PMC12819154, “High-throughput peptide-centric local stability assay extends protein–ligand identification to membrane proteins, tissues and bacteria” (Nature Structural & Molecular Biology, 2025)
# Compound: Cc1nc(Nc2ncc(C(=O)Nc3c(C)cccc3Cl)s2)cc(N2CCN(CCO)CC2)n1 [dasatinib]
# Assay: log2 fold change of tryptic peptide abundance, ligand vs vehicle (limited proteolysis) (log2 ratio); higher = more trypsin-susceptible (destabilized)
# Settings: ligand concentration: 5 uM; sample: K562 cleared lysate
# Chain of UniProt Q15759 (Q15759 whole entry): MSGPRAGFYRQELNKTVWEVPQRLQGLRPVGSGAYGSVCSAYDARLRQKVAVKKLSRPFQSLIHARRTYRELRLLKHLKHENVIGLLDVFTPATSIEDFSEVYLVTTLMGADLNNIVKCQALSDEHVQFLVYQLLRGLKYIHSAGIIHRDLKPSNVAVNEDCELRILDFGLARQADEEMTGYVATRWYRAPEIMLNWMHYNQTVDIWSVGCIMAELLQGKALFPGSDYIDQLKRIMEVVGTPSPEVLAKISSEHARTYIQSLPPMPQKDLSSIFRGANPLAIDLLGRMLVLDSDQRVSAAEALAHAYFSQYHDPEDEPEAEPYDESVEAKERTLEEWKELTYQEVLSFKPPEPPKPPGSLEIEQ
row,Target,log2 fold change
1,"MAPK11 (peptide sequence: ILDFGLAR, peptide start residue: 167) (UniProt Q15759)",-0.259
2,"SYK (peptide sequence: GSEVTAMLEKGER, peptide start residue: 578) (UniProt P43405)",-0.709
3,"UniProt P46781 (peptide sequence: ELLTLDEKDPRR, peptide start residue: 59)",-0.304
